In the library only some 1.8% were active in any assay of this set; here they are far more common.
Beta cell apopt – inhibitors of cytokine-induced beta cell apoptosis, primary screen, luminescence; protection from apoptosis, % (no concentration beside the values); AID 435005, 2010; hit rate 0.8% among 300,000; INS-1E cytokine-induced death, ATP luminescence, 48 h; percent of positive-control rescue, neutral wells zero;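 active means Every replicate reaches about 75%, or at least half do and their mean reaches it too, limit read from the data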;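 further: higher means more ATP so stronger rescue from cytokine killing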
Gli-Sufu antag – Gli-Sufu pathway antagonists, primary screen, luciferase luminescence, Sufu-KO-LIGHT cells, uHTS; Sufu-KO-LIGHT fibroblasts, Gli luciferase reporter luminescence; hit rate 0.74% among 340,000; inhibition, % at 5 µM; AID 588413, 2011;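 active means inhibition above about 55%, limit read from the data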
697 NFkB inh – inhibitors of PMA/ionomycin-induced NF-kB reporter, 697 cells, primary screen, B-cell NF-kB inhibitor project, cell-based, luminescence, uHTS | 697 B-cell NF-kB luciferase reporter, 16 h | inhibition, % at 4 µM | hit rate 0.33% among 330,000; in the data active means inhibition above about 35%
Jurkat NFkB inh – inhibitors of induced NF-kB luciferase reporter, primary screen, TCR NF-kB activation inhibitor project, cell-based, luminescence, uHTS; inhibition, % at 4 µM; hit rate 0.53% among 330,000; Jurkat, PMA/ionomycin-induced NF-kB luciferase reporter; AID 435003, 2010; in the data active means inhibition above about 50%
Jurkat NFkB conf – PMA/ionomycin-induced NF-kB reporter inhibitors, Jurkat retest, confirmation, T-cell NF-kB inhibitor project, cell-based, luminescence, single concentration; shares compounds with Jurkat NFkB inh; Jurkat NF-kB luciferase, 16 h; inhibition, % at 4 µM; hit rate 27% among 2,700;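 active means inhibition reaching about 45% at 4 µM in either replicate, limit read from the data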
697 NFkB conf – PMA/ionomycin-induced NF-kB reporter inhibitors, 697 retest, confirmation, B-cell NF-kB inhibitor project, cell-based, luminescence, single concentration; shares compounds with 697 NFkB inh; 697 B-cell NF-kB luciferase, 16 h; inhibition, % at 4 µM; hit rate 35% among 2,000; AID 449746, 2010; in the data active means inhibition mostly above about 28%, no sharp cut-off; inactive means mostly below about 22%
Each line names hits and unclear results; the compound was inactive in the other large screens (follow-up assays come after a bar, where shown).

COc1ccccc1Nc1c2c(nc3ccccc13)CCC2	Jurkat NFkB inh 51.7 (no result: Gli-Sufu antag) | Jurkat NFkB conf inactive
c1ccc(-c2cn3c(n2)-c2ccccc2C3)cc1	none | Jurkat NFkB conf inactive
COc1ccc(S(=O)(=O)Nc2ccc(-c3ccc4nnc(C)n4n3)cc2)c(OC)c1	none
COc1ccc(-c2c(C)nc3c(-c4ccsc4)cnn3c2N)cc1	none | Jurkat NFkB conf inactive | 697 NFkB conf inactive
O=C1Nc2ccc(S(=O)(=O)NCCCO)c3cccc1c23	none (no result: Beta cell apopt)
CC1=NNC(=O)/C1=C\c1cn(-c2ccccc2)nc1-c1ccc(Cl)cc1	Beta cell apopt 107.0, 697 NFkB inh 36.5, Jurkat NFkB inh 95.2 | Jurkat NFkB conf 46.2 | 697 NFkB conf inactive
NC(=O)c1ccccc1OCC(=O)Nc1ccc(Cl)c(Cl)c1	none | Jurkat NFkB conf inactive | 697 NFkB conf inactive
O=C(Nc1ccc2ccccc2c1)c1onc2c1CCCC2	none | Jurkat NFkB conf inactive | 697 NFkB conf inactive
COc1ccc(C2SCC(=O)N2CCc2ccc(OC)c(OC)c2)cc1 (configuration not stated)	Jurkat NFkB inh 65.2 | Jurkat NFkB conf inactive
Cn1cccc1/C=C1\CCc2ccccc2C1=O	none | Jurkat NFkB conf inactive | 697 NFkB conf inactive
Clc1cccc(-c2cc3nc4c(c(NCc5ccco5)n3n2)CCCC4)c1	none | 697 NFkB conf inactive
COc1ccc(OC)c(-c2csc(NC(=O)CN3C(=O)C4CCCCC4C3=O)n2)c1 (configuration not stated)	none
CC(=O)N(C)C1=C(N2CCOCC2)C(=O)c2ccccc2C1=O	Beta cell apopt 125.2, Jurkat NFkB inh 86.6 | Jurkat NFkB conf 79.2
N#Cc1c(-c2ccc(Br)cc2)cc(-c2cccnc2)nc1N	none
C/C(=N\NC(=O)c1cc(C)nc2ccccc12)c1ccncc1	none
CC(=O)CCc1oc2ccccc2c1-c1ccccc1	none (no result: Beta cell apopt)
CCOC(=O)Nc1ccc(NCc2ccc(F)cc2)nc1N	none
Cc1ccnc(NC(=O)CCCOc2cc(=O)n(C)c3ccccc23)c1	697 NFkB inh 60.9, Jurkat NFkB inh 65.5 | Jurkat NFkB conf 57.6 | 697 NFkB conf 48.2
O=C(c1ccco1)N1CCN(C(=S)NC2CC3CCC2C3)CC1 (configuration not stated)	none
CC(Nc1ncnc2sccc12)c1ccccc1 (configuration not stated)	Gli-Sufu antag 70.5, 697 NFkB inh 43.4, Jurkat NFkB inh 60.6 (no result: Beta cell apopt) | Jurkat NFkB conf 62.0 | 697 NFkB conf 60.2
COc1cccc(C(=O)Nc2ccc3ccccc3c2)c1	none | Jurkat NFkB conf inactive | 697 NFkB conf inactive
COc1cccc(C(=O)Nc2nc3ccccc3s2)c1	none (no result: Beta cell apopt) | Jurkat NFkB conf inactive | 697 NFkB conf inactive
N#Cc1nc(Nc2cccc(Cl)c2)c2ncn(C3CCCC3)c2n1	none | Jurkat NFkB conf inactive | 697 NFkB conf inactive
O=C(Nc1ccc(-c2noc(CCc3ccccc3)n2)cc1)c1ccco1	none (no result: Beta cell apopt) | Jurkat NFkB conf inactive | 697 NFkB conf inactive
Cc1ccc(C)c(NC(=O)c2ccc3ccccc3n2)c1	none | Jurkat NFkB conf inactive | 697 NFkB conf inactive
N=c1ccn2c(n1)O[C@H]1[C@@H](CO)[C@H](O)O[C@H]12	697 NFkB inh 69.5, Jurkat NFkB inh 53.5 | Jurkat NFkB conf 61.2 | 697 NFkB conf 61.2
O=C(CN1C(=O)c2ccccc2S1(=O)=O)c1ccc2c(c1)OCCCO2	Gli-Sufu antag 95.9, 697 NFkB inh 94.5, Jurkat NFkB inh 95.7 | Jurkat NFkB conf 93.7 | 697 NFkB conf 88.6
COc1ccc(Cl)cc1NC(=O)CN(C)C(=O)CN1C(=O)NC2(CCCC2)C1=O	none (no result: Beta cell apopt)
COc1ccc(-c2ccc3ccccc3n2)cc1	none | Jurkat NFkB conf inactive | 697 NFkB conf inactive
O=C1c2ccccc2C(=O)C1c1nccc2ccccc12	none | 697 NFkB conf inactive
CS(=O)(=O)Nc1ccc(C(=O)Nc2ccc3ccccc3c2)cc1	none | Jurkat NFkB conf inactive | 697 NFkB conf inactive
COc1cc(OC)cc(C(=O)NNC(=O)c2ccccn2)c1	none
CCOC(=O)c1[nH]c2c(c1C)C(=O)CC(c1ccco1)C2 (configuration not stated)	Jurkat NFkB inh 75.3 | Jurkat NFkB conf 55.3
Cc1cccc(C(=O)Nc2ccc3ccccc3c2)c1	none | Jurkat NFkB conf inactive | 697 NFkB conf inactive
Cn1c(OCc2ccc3c(c2)OCO3)nc2c1c(=O)n(Cc1ccc(Cl)c(Cl)c1)c(=O)n2C	none
CCN(CC)c1ccc2cc(C(=O)Nc3ccccn3)c(=O)oc2c1	none | Jurkat NFkB conf inactive | 697 NFkB conf inactive
CCCCCOc1ccc(Br)cc1/C(C)=N/NC1=NCCN1	Jurkat NFkB inh 63.1 | Jurkat NFkB conf inactive
CCc1ccc(NC(=O)c2cnn(-c3ccccc3)c2C2CCNCC2)cc1	none
Cc1ccc(NC(=O)C(=O)c2c[nH]c3ccccc23)cc1	none | Jurkat NFkB conf inactive | 697 NFkB conf inactive
Cc1cccc(C(=O)n2c(=S)nc3ccccn32)c1	none | 697 NFkB conf inactive
Cc1c(C(=O)OCCOC(C)C)[nH]c2c1C(=O)CC(c1ccco1)C2 (configuration not stated)	Jurkat NFkB inh 60.2 | Jurkat NFkB conf inactive
O=C(NC1=NCCS1)c1ccc(Cl)c(Cl)c1	none | 697 NFkB conf inactive
O=C(CN1C(=O)c2ccccc2S1(=O)=O)c1ccc2c(c1)OCCO2	Gli-Sufu antag 93.6, 697 NFkB inh 93.3, Jurkat NFkB inh 94.4 | Jurkat NFkB conf 91.7 | 697 NFkB conf 92.0
O=C(O)c1cccc(N2C(=O)c3cc([N+](=O)[O-])cc4cc([N+](=O)[O-])cc(c34)C2=O)c1	none (no result: Gli-Sufu antag)
CC1CCCN(C(=O)c2ccc3c(=O)n(C4CCCC4)c(=S)[nH]c3c2)C1 (configuration not stated)	none
CCn1c(C)nc2cc(C(=O)NNC(=O)c3ccc(C)cc3)ccc21	none
N/C(=N\OC(=O)c1ccc(Cl)cc1)c1[nH]ncc1Br	none | 697 NFkB conf inactive
Cc1ccc(C(=O)Nc2cccc(C(F)(F)F)c2)cc1NC(=O)c1nccn1C	none
Cn1nccc1C(=O)NC1CCCc2c1cnn2-c1ccc(C(C)(C)C)cc1 (configuration not stated)	Beta cell apopt 115.5, Gli-Sufu antag 75.7, 697 NFkB inh 44.4, Jurkat NFkB inh 65.7 | Jurkat NFkB conf 71.1 | 697 NFkB conf 103.5
COc1ccc2oc(=O)c(C(=O)Nc3ccccc3O)cc2c1	none | Jurkat NFkB conf inactive | 697 NFkB conf inactive
C/C(=N\NC(=O)c1cc(C)nc2ccccc12)c1ccccn1	Beta cell apopt 104.1, Gli-Sufu antag 89.9, Jurkat NFkB inh 94.6 | Jurkat NFkB conf 44.8
CC(C)CCn1cnc2c(sc3nc4c(cc32)CSC(C)(C)C4)c1=O	none | Jurkat NFkB conf inactive | 697 NFkB conf inactive
CCc1ccc(NC(=O)c2cnn(-c3ccccc3)c2C)cc1	none | Jurkat NFkB conf inactive | 697 NFkB conf inactive
COc1ccc(/C(C)=N/N2C(=O)c3ccccc3NC2c2ccc(O)c(OC)c2)cc1 (configuration not stated)	none
O=C(O)/C=C/c1ccc2ccccc2n1	none
O=C(NC(=S)Nc1ccc(N2CCCCC2)cc1)c1cccs1	none | Jurkat NFkB conf inactive
COC(=O)CC1c2cc(OC)c(OC)cc2CC(=O)c2cc(OC)c(OC)cc21 (configuration not stated)	none
Cc1cc(C(=O)NC2CCCc3c2cnn3-c2cccc(C)c2C)n(C)n1 (configuration not stated)	Beta cell apopt 112.0, Gli-Sufu antag 81.4, 697 NFkB inh 76.8, Jurkat NFkB inh 71.8 | Jurkat NFkB conf 78.1 | 697 NFkB conf 95.6
Cc1ccc(C(=O)Nc2cnc3ccccc3c2)cc1	Jurkat NFkB inh 59.2 | Jurkat NFkB conf 73.3 | 697 NFkB conf inactive
C=CCS(=O)(=O)N1CCCC(C(=O)c2cccc(Cl)c2)C1 (configuration not stated)	none
